What all share (assay): Primary qHTS to identify gynecologic anti-cancer compounds using libraries of approved drugs and bioactive compounds (AID 1345084); also: nearly all actives have a fitted effect of over 55% in size
(In general: Quantitative high-throughput screening tests each substance at several concentrations.)

The test system of one assay is C33A. The note with it: Gynecologic cancer cell panel viability, ATPlite luminescence, 48 h; series mostly up to 57.5 µM. An outline of the steps: (§1)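 Measured: luminescence after ATPlite addition (15 min, RT). Exposure: 48 h, 37 C, 5% CO2.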
In general terms: In ATP-based viability assays light output follows the ATP content of the culture.

The next assay has as its system CAOV3. The note with it: Gynecologic cancer cell panel viability, ATPlite luminescence, 48 h; series mostly up to 57.5 µM. The essentials:
as §1

In another assay the test system is CASKI. The conditions noted are these: Gynecologic cancer cell panel viability, ATPlite luminescence, 48 h; series mostly up to 57.5 µM. The essentials: as §1
A further assay concerns Es-2. The note with it: Gynecologic cancer cell panel viability, ATPlite luminescence, 48 h; series mostly up to 57.5 µM. The essentials: as §1
For another assay, the system named is Hek293T. The note with it: Gynecologic cancer cell panel viability, ATPlite luminescence, 48 h, control line for the selectivity index; series mostly up to 57.5 µM. An outline of the steps:
as §1

Another assay has as its system JEG-3. The note with it: Gynecologic cancer cell panel viability, ATPlite luminescence, 48 h; series mostly up to 57.5 µM. The essentials:
as §1

Another assay deals with OV90. The conditions noted are these: Gynecologic cancer cell panel viability, ATPlite luminescence, 48 h; series mostly up to 57.5 µM. An outline of the steps: as §1
Another assay relates to PA-1. The conditions noted are these: Gynecologic cancer cell panel viability, ATPlite luminescence, 48 h; series mostly up to 57.5 µM. The essentials:
as §1

In a further assay the test system is SKOV3. The note with it: Gynecologic cancer cell panel viability, ATPlite luminescence, 48 h; series mostly up to 57.5 µM. The essentials:
as §1

A further assay has as its system HeLa. The conditions noted are these: Gynecologic cancer cell panel viability, ATPlite luminescence, 48 h; series mostly up to 57.5 µM. The essentials:
as §1

Drawing on PubChem BioAssay (NCATS), this text covers Potency for 17 compounds.

Structures are written as SMILES. Records with an inconclusive call do not appear. The source made the active and inactive calls. Calls follow the shape of the dose curve; as a rule, active = well fitted cell-killing curve with a large enough effect; inconclusive = small, poorly fitted or top-dose-only effect, or effect the other way; inactive = flat fitted curve, though single readings scatter.
Potency is read from the fitted curve at half-maximal effect.

For the compound `NS(=O)(=O)c1cc2c(cc1Cl)NC(C(Cl)Cl)NS2(=O)=O` (centres undefined), the Potency entry in the assay with C33A, in the assay on CAOV3, in the assay with CASKI, in the assay on Es-2, in the assay with Hek293T and with JEG-3 was “inactive” each time. In addition, the Potency entry with OV90, in the assay on PA-1 and in the assay with SKOV3 was “inactive” each time.
Turning to `COCCCOc1cc(C[C@@H](C[C@H](N)[C@@H](O)C[C@H](C(=O)NCC(C)(C)C(N)=O)C(C)C)C(C)C)ccc1OC`, the Potency entry with C33A, in the assay on CAOV3, in the assay with CASKI, in the assay on Es-2, in the assay on Hek293T and with JEG-3 was “inactive” throughout. The Potency entry with OV90, with PA-1 and with SKOV3 was “inactive” in each case.
With `C1CCC(C(CC2CCCCN2)C2CCCCC2)CC1` (centres undefined), the Potency is 31.6 µM (active) in the assay with C33A; 6.31 µM (active) in the assay with CAOV3; 20 µM (active) in the assay on CASKI; 28.2 µM (active) in the assay on Es-2; 25.1 µM (active) in the assay on OV90; 7.94 µM (active) in the assay on SKOV3.
Turning to `NC1(c2ccc(-c3nc4ccn5c(=O)[nH]nc5c4cc3-c3ccccc3)cc2)CCC1`, the Potency result in the assay on C33A, with CAOV3, in the assay on Es-2 and with HeLa was “inactive” in each case. For the same compound, the Potency is 3.55 µM (active) in the assay with Hek293T, 2 µM (active) in the assay with OV90, 22.4 µM (active) in the assay with PA-1 and 11.2 µM (active) in the assay with SKOV3.
Take `NNC(=O)c1ccncc1`: the Potency entry in the assay on C33A, in the assay on CAOV3, with CASKI, in the assay on Es-2, in the assay on Hek293T and in the assay with JEG-3 was “inactive” each time. Besides, the Potency result in the assay on OV90, in the assay with PA-1 and in the assay with SKOV3 was “inactive” each time.
Take `COc1ccc(-c2ccc3cc(C(=O)O)ccc3c2)cc1C12CC3CC(CC(C3)C1)C2`: the Potency result in the assay on C33A, with CAOV3, in the assay on CASKI, with Es-2, in the assay with Hek293T and in the assay on JEG-3 was “inactive” throughout. Also, the Potency entry in the assay on OV90, in the assay with PA-1 and in the assay with SKOV3 was “inactive” each time.
As to `CO[C@@]12[C@H](COC(N)=O)C3=C(C(=O)C(C)=C(N)C3=O)N1C[C@@H]1N[C@@H]12`, the Potency result with C33A is “inactive”. Also, the Potency was 3.55 µM (active) with CAOV3, 8.91 µM (active) with CASKI, 4.47 µM (active) with Es-2 and 17.8 µM (active) in the assay with OV90.
As to `S=P(N1CC1)(N1CC1)N1CC1`, the Potency entry in the assay on C33A, with CAOV3, in the assay on Es-2, with HeLa, with Hek293T and with JEG-3 was “inactive” each time. In addition, the Potency result in the assay on PA-1 and with SKOV3 was “inactive” each time.
With `O=C(O)CCn1c2c(c3ccccc31)C[C@H](NS(=O)(=O)c1ccc(F)cc1)CC2`, the Potency entry with C33A, with CAOV3, in the assay with CASKI, in the assay on Es-2, in the assay with Hek293T and with JEG-3 was “inactive” in each case. The Potency result in the assay on OV90, in the assay on PA-1 and with SKOV3 was “inactive” each time.
In the case of `CCCCCCNC(=O)n1cc(F)c(=O)[nH]c1=O`, the Potency entry in the assay on C33A, in the assay with CAOV3, with CASKI, with HeLa, in the assay with Hek293T and in the assay on OV90 was “inactive” in each case.
In the case of `CO[C@@H]1[C@@H](OC(N)=O)[C@@H](O)[C@H](Oc2ccc3c(O)c(NC(=O)c4ccc(O)c(CC=C(C)C)c4)c(=O)oc3c2C)OC1(C)C`, the Potency result with C33A, in the assay with CAOV3, in the assay with CASKI, with HeLa, with Hek293T and in the assay with JEG-3 was “inactive” throughout. Further, the Potency entry in the assay on OV90, in the assay on PA-1 and in the assay with SKOV3 was “inactive” in each case.
Consider `Cc1cccc(Nc2ccncc2S(=O)(=O)NC(=O)NC(C)C)c1`, for which the Potency entry with C33A, in the assay on CAOV3, in the assay on CASKI, in the assay with Es-2, in the assay with Hek293T and in the assay on JEG-3 was “inactive” in each case. Moreover, the Potency entry in the assay on OV90, with PA-1 and with SKOV3 was “inactive” in each case.
For the compound `COc1cc(NS(=O)(=O)c2ccc(N)cc2)nc(OC)n1`, the Potency result in the assay with C33A, with CAOV3, with CASKI, in the assay on Es-2, in the assay with Hek293T and with JEG-3 was “inactive” each time. For the same compound, the Potency entry in the assay on PA-1 and in the assay with SKOV3 was “inactive” throughout.
As for `CN(C)c1ccc(C(=C2C=CC(=[N+](C)C)C=C2)c2ccc(N(C)C)cc2)cc1`, the Potency in the assay on C33A was 10 µM (active); in the assay with CAOV3 it was 1.41 µM (active); in the assay on CASKI, 1.12 µM (active); in the assay with Es-2 it was 1.78 µM (active); in the assay on JEG-3, 14.1 µM (active); with PA-1, 0.447 µM (active). Further, in the assay with SKOV3, the Potency is 0.316 µM (active).
Take `O=C(O)c1cccnc1`: the Potency entry in the assay with C33A, with CAOV3, in the assay with CASKI, in the assay with Es-2, with Hek293T and with JEG-3 was “inactive” each time. Also, the Potency result in the assay with OV90, with PA-1 and in the assay on SKOV3 was “inactive” each time.
In the case of `CC(=O)Oc1ccccc1C(=O)Nc1ncc([N+](=O)[O-])s1`, the Potency result with C33A, with CAOV3, in the assay on CASKI, in the assay with JEG-3 and in the assay with OV90 was “inactive” in each case.
With `COc1cccc(N(C)C(=S)Oc2ccc3c(c2)CCCC3)n1`, the Potency entry in the assay with C33A, with CAOV3, in the assay on CASKI, in the assay on Es-2, with Hek293T and in the assay with JEG-3 was “inactive” each time. Further, the Potency result in the assay with OV90, with PA-1 and in the assay on SKOV3 was “inactive” throughout.
